The panel holds about 83,000 compounds, 20% with a hit somewhere; the sample as a whole holds those more often.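 96-well plates, one dose, 48 hours. Percent growth reported; active if below 10.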 A number with no mark means an inactive call. Active and inactive are the calls of the source.

In the assay the test system is HL-60(TB) leukemia. In words: NCI-60 one-dose screen, 48 h (100 = growth as untreated, 0 = no growth, -100 = all killed). The following applies: 10 µM unless noted.
As to `Cc1nc(Nc2cccnc2)sc1C(=O)/C=C/c1ccc(F)cc1`, the growth is 12.6%. Next, `CN(C)c1ccc(Nc2c3ccccc3nc3ccccc23)cc1`: -2.21% (active). Next, `CN1CCN(CCCOc2ccc3nc(Nc4ccc(Cl)c(C(F)(F)F)c4)ccc3c2)CC1`: 63.7%; `COc1cc2nc(Nc3cccc(NC(C)=O)c3)nc(N)c2cc1OC`: 102%; `Fc1ccc2c(c1)c(-c1nc(-c3c[nH]c4ncccc34)cs1)cn2CCCN1CCOCC1`: 21.9%. In the case of `COc1cc(/C=C/C(=O)c2cccc(-n3cc(-c4ccc(Cl)cc4)[nH]c3=O)c2)cc(OC)c1OC`, the growth is 62.7%. With `C[C@H](NC(=O)[C@@H]1CSSC[C@@H](NC(=O)Cc2nc3ccccc3cc2O)C(=O)NCC(=O)N1C)c1ccccc1`, the growth is 32.1%. Next, `CCOC(=O)NNc1nncc2ccccc12`: 103%; `C[C@H]1c2ccccc2CN1CCCOc1cc2c(cc1OCC1CC1)C1(CCCC1)C(N)=N2`: 31%; `CCC(=O)Oc1ccc2c(c1)CC[C@@H]1[C@@H]2CC[C@]2(C)C[C@H](OC(=O)CC)C[C@@H]12`: 30.8%. For the compound `Cc1ccc(C(=O)Nc2ccc(CN3CCN(C)CC3)c(C(F)(F)F)c2)cc1C#Cc1cnc(N)c2ccccc12`, the growth is -37.9% (active). Next, `Cc1ccc(NC(=O)c2sc3nc4c(cc3c2N)C(=O)CCC4)cc1`: 110%; `CC(C)(C)CC(N)=O`: 120%; `O=CNc1ccc2c(c1)Cc1cccc(NC=O)c1-2`: 70.6%. Next, `CCN1CCN(C(=O)[C@]23CC[C@@H](C)[C@H](C)[C@@H]2C2=CC[C@@H]4[C@@]5(C)C/C(=C/c6ccncc6)C(=O)C(C)(C)[C@@H]5CC[C@@]4(C)[C@]2(C)CC3)CC1`: -33.1% (active). Turning to `O=[N+]([O-])c1ccc(O)c(S(=O)(=O)O)c1`, the growth was 101%. Next, `Cc1ccc(S(=O)(=O)OC2COCOC2C(OS(=O)(=O)c2ccc(C)cc2)C2OCOCC2OS(=O)(=O)c2ccc(C)cc2)cc1` (stereo unspecified): 106%; `NC1=NC(c2ccccc2OS(=O)(=O)c2ccc(Br)cc2)n2c(nc3ccccc32)N1` (stereo unspecified): 69.7%. Next, `NS(=O)(=O)c1ccc(CN2C(=O)c3cccc4cccc(c34)C2=O)cc1`: 98.6%; `COc1ccc(C(O)c2cc3c(N)c(C(=O)Nc4cccc5ccccc45)sc3nc2C)cc1` (stereo unspecified): -1.39% (active). As for `O=C(Nc1cccc(-n2cc(-c3ccncc3)c(-c3ccc(Cl)c(O)c3)n2)c1)Nc1cc(C(F)(F)F)cc(C(F)(F)F)c1`, the growth was -18.3% (active). Next, `COc1ccc2[nH]cc(C3(c4c[nH]c5ccc(OC)cc45)C(=O)Nc4ccc(F)cc43)c2c1`: -40.3% (active); `COc1cc2ncnc(Nc3ccc4c(cnn4C(=O)Nc4ccccc4)c3)c2cc1OC`: 83.5%. Next, `S=c1nn[nH]c2ccccc12`: 105%; `O=C1CCCCC=C1C[N+](=O)[O-]`: 0.0104% (active); `Cc1nc2ccccc2c(/C=C/c2ccc(F)cc2)c1C(=O)/C=C/c1ccccc1`: 7.37% (active).

The record behind these values is PubChem BioAssay (NCI).
